Compound activity: PubChem, National Center for Advancing Translational Sciences (NCATS)
IMPase Li cell: IMPase inhibition in cells with lithium potentiation | CHO-M1 cells, IP1 TR-FRET (IP-One), carbachol + lithium | Potency, µM (doses to about 59.4 µM), inactives show top-dose activity, negative = IMPase inhibition, actives largely listed as inhibitors | 210,000 tested, 0.35% active | AID 1457; active means well fitted inhibition curve with a large enough effect; inconclusive means small, poorly fitted or top-dose-only effect; inactive means no such curve, though single readings can be large or run the other way;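 further: IP1 builds up when IMPase is blocked and the TR-FRET signal falls; potency means the concentration at half of the fitted maximal effect; plate controls were basal vehicle for no effect and high inhibitor control for full effect; nearly all actives have a fitted effect of over 50% in size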
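CHO cells stably expressing M1 receptor (2000/well, cultured 16–30 h) treated 30 min at 37C with compound plus low lithium. Cytosolic IP1 by TR-FRET (665/620 ratio and 620 channel) after 10 min lysis; AC50 by Hill fit.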
ALDH1A1 inh: ALDH1A1 (human) enzyme inhibition | 220,000 tested, 7.3% active | Purified ALDH1A1, NADH fluorescence, propionaldehyde substrate | P00352 | Potency, µM (highest dose often 75.3 µM), inactives show at the top dose activity, negative = inhibition, actives largely listed as inhibitors;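 further: potency means the concentration at half of the fitted maximal effect; plate controls were no enzyme wells and a reference inhibitor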
HPGD inh: blocks human HPGD enzyme activity | purified HPGD, NADH fluorescence kinetic, PGE2 substrate | AID 894 | 150,000 tested, 4.3% active | Potency, µM, for inactives: top-dose activity change, negative = inhibition, usual class: inhibitors | P15428; further: potency means the concentration at half of the fitted maximal effect
Target sequence (P15428 whole entry, looked up): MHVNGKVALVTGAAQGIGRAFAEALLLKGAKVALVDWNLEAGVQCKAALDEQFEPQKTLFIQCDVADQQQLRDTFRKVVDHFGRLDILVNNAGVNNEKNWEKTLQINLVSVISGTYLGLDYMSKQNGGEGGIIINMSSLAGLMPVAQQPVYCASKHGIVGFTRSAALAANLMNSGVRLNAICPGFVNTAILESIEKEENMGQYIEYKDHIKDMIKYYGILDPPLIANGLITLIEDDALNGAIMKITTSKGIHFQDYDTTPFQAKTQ
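NADH formation kinetics: reaction with 30 uM PGE2 and 1 mM NAD+ (final), 20 nM enzyme, Tris-HCl pH 8 with Tween 20, after 15 min compound preincubation at room temperature. Fluorescence change, last versus first of five reads.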
PNC assembly inh: inhibitors of perinucleolar compartment assembly. PC3M PTB-GFP, PNC prevalence imaging, 16 h; active compounds read low. activity change (PNC), negative = inhibition, % at 10 µM. 140,000 tested, 3.1% active. AID 2417;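 active means readout at or below -70, meaning at least 70% loss of cells showing the perinucleolar compartment, a nuclear body marking cancer cells; inconclusive means readout between -30 and a set limit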;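 further: plate controls were DMSO wells for no effect and camptothecin positive control wells for full effect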
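PC3M cells stably expressing PTB-GFP, 750–1000 cells/well, treated 16 h at 37 °C with compound (23 nl of library stock), in duplicate. After paraformaldehyde fixation and Hoechst stain, imaged at 20x; PNC prevalence scored by image analysis.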
IMPase cell inh: IMPase inhibition in cells. 120,000 tested, under 10 active. CHO-M1 cells, IP1 accumulation, HTRF TR-FRET ratio. inhibition (IP1 accumulation), % at 46.1 µM; active means well fitted curve in the direction sought with a large enough effect in the signal ratio, not every such curve was filed as active; inconclusive means small, poorly fitted or top-dose-only effect, or a change in a side signal; inactive means no such curve, though single readings can be large or run the other way; the % refers to the signal ratio;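 further: cells stimulated with carbachol in lithium chloride buffer; plate controls were DMSO basal wells for no effect and reference inhibitor wells for full effect; higher means more IMPase inhibition seen as more IP1 and lower FRET ratio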
Target sequence (P97697 whole entry, looked up): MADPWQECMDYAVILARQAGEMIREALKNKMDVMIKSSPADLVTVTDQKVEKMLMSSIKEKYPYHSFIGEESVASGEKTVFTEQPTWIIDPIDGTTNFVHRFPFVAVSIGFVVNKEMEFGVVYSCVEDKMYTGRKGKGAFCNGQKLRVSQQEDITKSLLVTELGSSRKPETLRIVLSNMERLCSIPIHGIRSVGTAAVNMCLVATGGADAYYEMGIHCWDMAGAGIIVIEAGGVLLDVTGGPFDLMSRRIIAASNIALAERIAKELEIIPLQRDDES
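Elevated IP1 in lysates lowers TR-FRET signal (665/620 ratio and 620 channel reported). Cells were CHO-M1, given carbachol (50 uM as added) plus 50mM LiCl, pH 7.4, 30 min, 37C; compounds titrated up to 46 uM; AC50 by Hill equation.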
* hit, by the source's call; ? = inconclusive; / = not tested or not shown; [ ] = dose if it differs, or a comment. In the library only some 11% were active in any assay of this set; here they are far more common. Unless noted, the call rests on the fitted dose curve; in most records, active means well fitted inhibition curve with a large enough effect (not every such curve was filed as active); inconclusive means small, poorly fitted or top-dose-only effect, or another doubt; inactive means no such curve, though single readings can be large or run the other way. Unless noted, on the % scale 0 is the no-effect control and ±100 the full control effect.

SMILES	IMPase Li cell	ALDH1A1 inh	HPGD inh	PNC assembly inh	IMPase cell inh
CC(C)Cc1nc2oc3c(NCC4CCCO4)ncnc3c2c2c1CCC2 (configuration not stated)	4%[38.3 µM]	?	-8%	-100*	-1
Fc1ccccc1COc1ccc2ccccc2c1CNc1nn[nH]n1	0%	-12%	/	/	/
CN(CC1CCOCC1)C(=O)CC1C(=O)NCCN1Cc1ccc(-c2ccccc2)cc1 (configuration not stated)	5%	-2%	/	/	/
CC(=O)N(c1ccccc1)C1SC(=O)N(c2ccccc2)C1=O (configuration not stated)	-7%[38.3 µM]	0.63µM*	-15%	-1	6
CCOc1ccc(NC(=O)CN(C)c2nnnn2-c2ccccc2)cc1OCC	2%[38.3 µM]	?	-4%	6	-1
O=C1CC(c2ccco2)CC(O)=C1C=Nc1cc(Cl)ccc1Cl (configuration not stated)	-2%	?	-19%	-24	/
COc1ccc(N2C(=O)CC(Sc3nnc(-c4ccccc4)o3)C2=O)cc1 (configuration not stated)	8.9µM*	1.8µM*	22µM*	?	?
CC(C)Cc1nc2oc3c(NCc4cccnc4)ncnc3c2c2c1CCC2	-19%[38.3 µM]	?	?	?	?
Cc1nn(C)c(C(=O)N/N=C/c2ccc(C(F)(F)F)cc2)c1[N+](=O)[O-]	-3%	6%	-7%	-9	/
CCN(C(=O)c1ccccc1)c1ccc([N+](=O)[O-])cc1	3%	5µM*	-5%	35	/
COc1nc(Cl)nc(Cl)c1Cl (tested in a mixture with another compound)	-2%	6%[13.5 µM]	-4%	/	/
Cc1ccc(N2C(=O)CC(Sc3ccccc3C(=O)O)C2=O)c([N+](=O)[O-])c1 (configuration not stated)	-1%	2µM*	/	/	/
Cc1cccc(CSCc2nnc(N)s2)c1	-7%	?	28µM*	-15	-1
O=C(COc1ccccc1[N+](=O)[O-])N/N=C/c1ccc(O)c([N+](=O)[O-])c1	13%	25µM*	/	/	/
CC(NS(=O)(=O)c1ccccc1)C(=O)NCc1ccco1 (configuration not stated)	21%[38.3 µM]	24µM*	?	?	5
COCCN1CN(S(=O)(=O)c2ccc(Cl)cc2)c2nc3ccccc3nc21	1%[38.3 µM]	24µM*	-8%	?	-2
O=C(c1ccccc1)C(Sc1ncn[nH]1)c1ccccc1 (configuration not stated)	4%	?	40µM*	2	-1
O=C(O)c1ccccc1SC1CC(=O)N(c2ccc3c(c2)OCO3)C1=O (configuration not stated)	-5%	1.3µM*	/	/	/
CC1CCc2c(sc3nc(CN4CCOCC4)nc(NS(=O)(=O)c4cccc([N+](=O)[O-])c4)c23)C1 (configuration not stated)	13%[38.3 µM]	4.5µM*	-11%	-13	3
Cc1cc(Cl)ccc1NNC(=O)CCc1ccccc1	/	-12%	/	/	/
O=S(=O)(c1ccc2ccccc2c1)N1CCN(C2CCN(Cc3ccccc3)CC2)CC1	34%[38.3 µM]	?	-2%	?	3
O=C(NCc1cccnc1)c1cc(Sc2cccc(Cl)c2)nc2ccccc12	6%	11µM*	-16%	2	12
O=c1[nH]ncc2c3ccccc3n(Cc3ccccc3F)c12	10µM*	-49%	-12%	18	-7
O=c1cc(-c2ccccc2)oc2c(O)c(O)ccc12	38%	4µM*	3.2µM*	/	/
CCn1cc(C(=O)NCc2ccco2)c(=O)c2cc(S(=O)(=O)N3CCCC3)ccc21	6%	25µM*	/	/	/
SMILES	IMPase Li cell	ALDH1A1 inh	HPGD inh	PNC assembly inh	IMPase cell inh
Cc1nn(C(=O)c2ccco2)c(C)c1Br	8%[38.3 µM]	?	-6%	?	0
Cc1ccc(S(=O)(=O)N(C)C)cc1NC(=S)N1CCCCC1CO (configuration not stated)	-2%	?	/	/	/
O=C(Cn1cc(S(=O)(=O)Cc2ccccc2)c2ccccc21)Nc1ccccc1	1%	?	-14%	-82*	/
Cc1cc(C)c(C)c(S(=O)(=O)N2C(=S)NC(=O)C2C(C)C)c1C (configuration not stated)	2%[38.3 µM]	?	?	10	0
COc1ccc(O)c(-c2[nH]ncc2C(=O)c2ccccc2)c1	-4%[38.3 µM]	7.9µM*	-21%	16	5
O=C(CONS(=O)(=O)c1ccc(Cl)cc1)NCCNc1ncc(C(F)(F)F)cc1Cl	-7%	13µM*	/	/	/
CC1CC(CN)CC(CO)C1 (configuration not stated)	2%	-4%	/	/	/
CCOC(=O)N1CCN(CC(O)COc2ccccc2C(C)C)CC1 (configuration not stated)	7%[38.3 µM]	-2%	-7%	56	10
O=c1c(-c2cccs2)nc2cnc(N3CCOCC3)nc2n1Cc1cccs1	4%	0%	/	/	/
COC(=O)[C@@H]1CCCN1C(=O)CCc1nnc(CCC2CCCCC2)o1	4%	6%	/	/	/
COc1ccc(/C=C/C(=O)Nc2ccccc2C(=O)O)cc1	0%	-10%	/	/	/
O=C1/C(=C/c2cccnc2)Oc2cc(OS(=O)(=O)c3ccc(F)cc3)ccc21	13%[38.3 µM]	8.9µM*	16µM*	14	-4
CC[N+]1(C)[C@@H]2CC[C@H]1CC(OC(=O)[C@H]1CC[C@@](C(=O)OC3C[C@H]4CC[C@@H](C3)[N+]4(C)CC)(c3ccccc3)c3ccccc31)C2 (some centres not stated)	9%	2%[20.9 µM]	-1%	/	8[20.6 µM]
O=S(=O)(Nc1ccncc1Cl)c1ccc2ccccc2c1	1%	2%	/	/	/
Cc1cc(C(=O)Nc2sc3c(c2C#N)CCCC3)no1	-1%	11µM*	28µM*	-13	-2
CCC1(C)Cc2c(sc(NC(=O)CCC(=O)O)c2C#N)CO1 (configuration not stated)	-12%[38.3 µM]	11%	-8%	?	-7
CCOC(=O)C1CCCN(C2CC(=O)N(c3cccc(C(F)(F)F)c3)C2=O)C1 (configuration not stated)	-7%	8.9µM*	-5%	-24	3
O=C(c1cccc(F)c1)N1CCC2(CC1)CN(C(c1ccccc1)c1ccccc1)C2	0%	?	-14%	/	/
CC/C(=N\NC(=O)CNC(=O)/C=C/c1ccco1)c1ccccc1	11%[38.3 µM]	14µM*	-13%	10	9
CCN(CC)CCCN1C(=O)C(O)=C(C(=O)c2cc3ccccc3o2)C1c1ccccn1 (configuration not stated)	13µM*	-3%	5%	18	?
Cc1ccc(-c2nc(N)s[n+]2-c2ccccc2)cc1	11%	7.1µM*	2.2µM*	35	/
O=C(COC(=O)c1cc2ccccc2oc1=O)Nc1ccc(F)cc1F	/	-3%	/	/	/
O=C(COc1ncnc2ccccc12)NCc1ccco1	-12%	-6%	/	/	/
O=C(CN1CCCCCC1)Nc1ccc(S(=O)(=O)N2CCOCC2)cc1	21%	10%	/	/	/
CC(C)(C)NC(=O)C1CCCN(S(=O)(=O)c2cccc3cccnc23)C1 (configuration not stated)	9%[38.3 µM]	3%	-3%	35	0
CS(=O)(=O)N(CC(=O)NCc1ccccn1)Cc1ccc(Cl)cc1	1%	7.9µM*	-1%	?	9
O=C(OCn1ncc(Cl)c(Cl)c1=O)c1cccc(C(F)(F)F)c1	-20%[38.3 µM]	0.63µM*	18µM*	?	2
